The list is not random: actives were taken first. Their share in the collection is about 1.2%.
NR5A2 inv ag: inverse agonists of human LRH-1 (NR5A2). HEK293T StAR-luciferase reporter, LRH-1 transfected, 24 h. inhibition, % at 3.6 µM. actives 0.13% (n = 360,000). AID 602396;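 active = inhibition above the mean inhibition of all tested compounds plus 3 SD, cut at about 73% in these data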
Shn3 3UTR inh: reduces Shn3 3'UTR luciferase signal in osteoblasts; Clone20 osteoblast Shn3 3'UTR firefly luciferase, 24 h; inhibition, % at 12.5 µM; actives 0.52% (n = 360,000); AID 588674;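 active = mean inhibition of at least 75% with every replicate also reaching 75%; inconclusive = mean inhibition at least 75% but some replicate below; inactive = mean inhibition below 75%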
NCOA3 inh: human NCOA3 inhibition. Q9Y6Q9. HEK293 GAL4-SRC3 luciferase reporter, luminescence. actives 0.17% (n = 360,000). inhibition, % at 3.6 µM. AID 588352;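 active = inhibition above a per-campaign cutoff, the mean of all compounds plus 3 SD, cut at about 60% in these data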;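 also: higher means less SRC3-driven luciferase light from the GAL4 reporter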
SRC1 inh: inhibitors of human steroid receptor coactivator 1 (SRC1); Q15788; HEK293 GAL4-SRC1 luciferase reporter, luminescence; inhibition, % at 3.6 µM; actives 0.12% (n = 360,000); AID 588354;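 active = inhibition above the campaign mean plus 3 SD, with each screening campaign given its own cutoff, cut at about 60% in these data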
SRC2 inh: inhibits human steroid receptor coactivator 2; actives 0.17% (n = 370,000); HEK293 GAL4-SRC2 luciferase reporter, luminescence; inhibition, % at 9 µM;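 active = inhibition above the mean inhibition of all tested compounds plus 3 SD, set per campaign, cut at about 52% in these data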
EBV LMP1 NFkB: Epstein-Barr LMP1 NF-kappaB reporter inhibition; LMP1-induced NF-kappaB luciferase reporter cells, luminescence; inhibition, % at 12.5 µM; actives 0.69% (n = 350,000); in the data active = inhibition above about 41%; inconclusive = no clear call, values can overlap the other calls
Numbers stand for hits; - = inactive; ? = inconclusive; . = no result given; ! = repeats disagree.

SMILES	NR5A2 inv ag	Shn3 3UTR inh	NCOA3 inh	SRC1 inh	SRC2 inh	EBV LMP1 NFkB
O=C(C1CCCCC1)N1CCN(c2ncccn2)CC1	-	-	-	-	-	48
Cc1ccc(S(=O)(=O)NC(CCCNC(=O)OCc2ccccc2)C(=O)O)cc1 (stereo unspecified)	.	.	.	.	-	.
CCn1nnc2cc(C(=O)Nc3cc(Cl)ccc3C)ccc21	-	88	-	-	-	-
COC1=C[C@H](C(=O)NCCOC(C)=O)[C@H](C)[C@@H](c2ccccc2)CC1=O	.	.	.	.	-	.
COc1cc(C2Nc3ccc4ccccc4c3C3=C2C(=O)CC(C)(C)C3)ccc1OCC(=O)O (stereo unspecified)	-	-	-	-	-	-
CN1CCN(/N=C/c2ccc(N(c3ccccc3)c3ccccc3)cc2)CC1	-	-	-	-	-	87.3
O=C(CCN1C(=O)/C(=C/c2ccccc2Cl)SC1=S)NNC(=O)c1cccnc1	-	-	-	-	-	-
Cc1cc2oc(=O)cc(Cn3ncc(Cl)c(Cl)c3=O)c2cc1Cl	-	97	-	-	.	-
COc1ccccc1-c1cc(C(F)(F)F)nc(N2CCCC2)n1	-	-	-	-	-	-
COc1ccc(OC)c(C(c2nnnn2Cc2ccccc2)N2CCN(C3CCCCC3)CC2)c1 (stereo unspecified)	-	90	-	-	-	-
COc1ccc(OC)c(S(=O)(=O)NCC2CCN(C(=O)C(=O)c3cc4ccccc4o3)CC2)c1	.	.	.	.	-	.
CC(=O)c1ccccc1OCC(=O)Nc1cccc(S(=O)(=O)N2CCCC2)c1	-	-	-	-	-	46
Cc1ccc2c(c1)c1ccc3c(c1n2C)C(=O)C=CC3=O	-	95	-	-	-	-
COc1ccc2c(C)c(Cl)c(=O)oc2c1	-	-	-	-	-	-
CN1CCN(c2ccc3c(c2)Oc2ccccc2CN(Cc2cn(Cc4cccc(C(F)(F)F)c4)nn2)S3(=O)=O)CC1	.	.	.	.	-	.
O=C(NNC(=O)c1ccccc1OCc1ccc(F)cc1)c1ccccc1O	-	-	-	-	-	-
O=[N+]([O-])c1c(NCCCO)cc(Sc2nc3ccccc3s2)c2nonc12	-	90	-	-	.	-
CCOC(=O)c1c(NC(=O)C2C3CCC(O3)C2C(=O)O)sc(C)c1-c1ccc(F)cc1 (stereo unspecified)	-	-	-	-	-	80
COc1ccc(NC(=O)/C(Cl)=C(/Cl)S(=O)Cc2ccccc2Cl)cn1 (stereo unspecified)	.	.	.	.	.	89
CC(=NNC(=S)N1CC2CCC(CC2)C1)c1cnccn1	-	84	78	77	-	66
O=C(N[C@H]1C[C@@H]2O[C@H](CO)CC[C@@H]2O[C@@H]1CCc1ccc(-c2cccnc2)cc1)c1cccc(F)c1	.	.	.	.	-	.
CC(NC(=O)CNC(=O)OCc1ccccc1)C(=O)N1CC(O)CC1C(=O)OCc1ccccc1 (stereo unspecified)	-	-	-	-	-	65
O=C(OCc1cn(Cc2ccc(F)c(F)c2)nn1)N1CCOCC1	.	.	.	.	-	.
Cc1ccc(-c2csc(=Nc3cccnc3)n2CCCn2ccnc2)cc1C	-	-	-	62.8	62.4	46.8
COC(=O)[C@]12C[C@H](CC(=O)NCc3cccc(C(F)(F)F)c3)C(=O)N(Cc3cccc4ccccc34)C1=C[C@H](C1CCCC1)O[C@@H]2C	.	.	.	.	-	.
SMILES	NR5A2 inv ag	Shn3 3UTR inh	NCOA3 inh	SRC1 inh	SRC2 inh	EBV LMP1 NFkB
Cc1nn(-c2ccccc2Cl)c(Cl)c1/C=N/Nc1cccc(C(=O)O)c1	-	-	-	-	-	69.1
COc1ccc(-n2c(SCC(=O)Nc3cc(C)c(NC(=O)c4ccccc4)cc3OC)nnc2-c2ccccc2F)cc1	.	.	.	.	-	.
CCOc1ccccc1OCC(=O)Nc1cccc(S(=O)(=O)N2CCCCCC2)c1	-	-	-	-	-	-
CN(C)S(=O)(=O)c1cccc(N=c2scc(-c3ccc4c(c3)NC(=O)CO4)n2CC2CCCO2)c1 (stereo unspecified)	-	86	-	-	-	-
CN(C)CC1CCC/C(=C\c2ccc(OC(=O)/C=C/c3ccccc3)cc2)C1=O (stereo unspecified)	-	-	-	-	-	-
CCN(CC)c1ccc(/C=N/NC(=O)c2cccc(S(=O)(=O)N3CCOCC3)c2)c(O)c1	-	89.2	-	-	-	55.5
O=C(Nc1ccc(N2CCOCC2)cc1)c1cnsn1	-	-	-	-	-	77
CC(C)(C)n1ncc2c(=O)n(Cc3cccc(Cn4cnc5c(cnn5C(C)(C)C)c4=O)c3F)cnc21	-	89	-	-	-	-
O=C(c1ccc(Cl)cc1)N1CCN(c2ccnc3cc(Cl)ccc23)CC1	-	-	-	-	-	50
COc1ccc(C(C(=O)N(C)C2CCCC2)N(Cc2ccc(F)cc2)C(=O)c2cc(C)[nH]n2)cc1OC (stereo unspecified)	.	.	.	.	-	.
COc1ccc(-c2nc(-c3ccncc3)no2)cc1	-	-	-	-	-	-
COc1ccc(CN2C(=O)c3cccnc3C2Nc2cc(Cl)ccc2OC)cc1 (stereo unspecified)	-	-	-	-	-	66
Cc1ccc(C(=O)c2coc3c2C(=O)C(=O)c2ccccc2-3)cc1	-	-	-	-	-	-
COc1ccc(Br)cc1/C=C/C(=O)c1ccc(NC(C)=O)cc1	-	97	71	-	61	-
Cc1c(C(=O)OC2CCCC2)[nH]c2c1C(=O)CC(c1ccco1)C2 (stereo unspecified)	-	90	-	-	-	-
Cc1ccccc1-c1nc(-c2cccnc2)no1	-	-	-	-	-	-
Cc1cccc(N2CC(O)(c3cccs3)[N+]3=C2CCCC3)c1C (stereo unspecified)	-	90	-	-	-	-
CCOc1cc(/C=N/Nc2cccc(C(=O)O)c2)ccc1OC(=O)c1ccccc1	-	-	-	-	-	59.4
O=C(Nc1ccc(S(=O)(=O)N2CCN(Cc3ccccc3)CC2)cc1)c1cnccn1	-	82	-	-	-	-
C(=NNc1ccc2ccccc2n1)c1ccccn1	80	92	68	72	-	.
Cc1cc(C)c(O)c(-c2cc(C(=O)Nc3ccc(S(=O)(=O)N4CCOCC4)cc3)[nH]n2)c1	-	91	-	-	-	-
Cc1cccnc1NC(=O)c1ccc(S(=O)(=O)NCc2ccco2)cc1	-	-	-	-	-	-
O=C1C(Cl)=C(Nc2ccccc2)C(=O)c2ccccc21	-	96	-	-	-	93
CCCCNC(=O)C1CCN(S(=O)(=O)c2ccc3c(c2)CC(C)N3C(=O)C2CC2)CC1 (stereo unspecified)	-	-	-	-	-	-
O=Cc1cn(-c2ccccc2)nc1-c1ccccc1	-	-	-	-	-	-
CC[C@H](C)[C@H]1O[C@]2(CC[C@@H]1C)C[C@@H]1C[C@@H](CC=C(C)[C@@H](O[C@H]3C[C@H](OC)[C@@H](O[C@H]4C[C@H](OC)[C@@H](O)[C@H](C)O4)[C@H](C)O3)[C@@H](C)C=CC=C3CO[C@@H]4[C@H](O)C(C)=C[C@@H](C(=O)O1)[C@]34O)O2	-	97	-	-	.	-
